The whole screen tested about 150,000 compounds, of which about 6,500 (4.3%) were called active. Not shown: some 12% with an inconclusive outcome. Calls follow the shape of the dose curve; as a rule, active = well fitted inhibition curve with a large enough effect (not every such curve was filed as active); inconclusive = small, poorly fitted or top-dose-only effect, or another doubt; inactive = no such curve, though single readings can be large or run the other way. The entries come from a sample that favours actives as a whole.
% is scaled to controls: 0 for no effect and ±100 for the full control effect; potency is read from the fitted curve at half-maximal effect.

The target in the test is 15-hydroxyprostaglandin dehydrogenase [NAD(+)] (Homo sapiens) (UniProt P15428). As to the kind of experiment: qHTS Assay for Inhibitors of HPGD (15-Hydroxyprostaglandin Dehydrogenase). The following applies: purified HPGD, NADH fluorescence kinetic, PGE2 substrate; activity change, negative = inhibition: active compounds read low. In outline: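 NADH formation kinetics: reaction with 30 uM PGE2 and 1 mM NAD+ (final), 20 nM enzyme, Tris-HCl pH 8 with Tween 20, after 15 min compound preincubation at room temperature. Fluorescence change, last versus first of five reads.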
15-hydroxyprostaglandin dehydrogenase [NAD(+)] (Homo sapiens), sequence (P15428 whole entry, looked up): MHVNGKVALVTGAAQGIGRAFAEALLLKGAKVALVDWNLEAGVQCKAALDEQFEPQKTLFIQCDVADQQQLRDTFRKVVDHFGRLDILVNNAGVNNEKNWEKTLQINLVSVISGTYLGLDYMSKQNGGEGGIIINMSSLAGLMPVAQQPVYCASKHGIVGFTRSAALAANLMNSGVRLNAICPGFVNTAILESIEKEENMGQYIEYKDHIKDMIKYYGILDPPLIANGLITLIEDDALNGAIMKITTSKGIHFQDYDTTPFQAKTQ
As for `Cc1nnc(SCC(=O)N2CCc3ccccc3C2)s1`, the activity change, negative = inhibition was -6.45% (inactive). Take `O=C(CN1CCN(c2ccc(O)cc2)CC1)NC1CCCc2ccccc21` (stereo not given): the activity change, negative = inhibition is -19.6% (inactive). Regarding `Cc1cccc(Nc2ccccc2C(=O)NCc2ccco2)c1C`, the activity change, negative = inhibition was -6.4% (inactive). Same read-out and setting: with `CCOC(=O)N1CCN(C(=O)CSc2ccc(Cl)cc2)CC1` the figure was -15.4% (inactive); with `O=C(COC(=O)c1cc2c(s1)CCCC2)NCc1ccccc1Cl`, -9.08% (inactive); with `CC(NC(=O)COC(=O)C1CCN(S(=O)(=O)c2ccccc2C(F)(F)F)CC1)c1ccccc1` (stereo not given), -6.33% (inactive). Same read-out and setting: with `CCOc1ccc(C(=O)NC(=S)Nc2ccc(NC(=O)C(C)C)cc2)cc1[N+](=O)[O-]` the figure was -3.94% (inactive); with `O=C(O)c1cccc(N2C(=O)Nc3ccccc3N2O)c1`, -2.37% (inactive); with `CC(OC(=O)c1ccccc1N1C(=O)C2C3CCC(C3)C2C1=O)C(=O)c1ccccc1` (stereo not given), -11.4% (inactive). `COc1cc2ccccc2cc1C(=O)Nc1ccc(S(=O)(=O)Nc2cc(C)on2)cc1`: the Potency is 20 µM (active).

On to `CSc1ccccc1NC(=O)Cc1ccc(Br)cc1`, for which the activity change, negative = inhibition was -10.6% (inactive). On the same count and under the same terms, with `O=c1ccn(Cc2ccccc2Cl)cc1` the figure was 0.459% (inactive). Consider `CC(C)c1ccc(Nc2nnc(SCC(=O)c3nnc(-c4ccccc4)o3)s2)cc1`, for which the Potency is 31.6 µM (active). The same measure, in the same setting: with `COc1cccc(-n2c(SCC(=O)NC3CCCCC3)nc3n[nH]c(C)c3c2=N)c1` the figure was 15.8 µM (active). With `Cc1nn(C)c(Oc2ccccc2)c1[N+](=O)[O-]`, the activity change, negative = inhibition was -7.95% (inactive). Same read-out and setting: with `CNC(=O)CN1C(=O)c2ccccc2S1(=O)=O` the figure was 0.566% (inactive). For `COCCNc1ncnc2ccc(-c3ccccc3CN(C)C)cc12`, the activity change, negative = inhibition is -8.98% (inactive). On to `COC(=O)C1=C(C)NC2=C(C(=O)c3ccccc32)C1c1ccc(-c2ccc(C(=O)O)cc2)o1` (stereo not given), for which the Potency was 17.8 µM (active). Regarding `Nc1nc(SCCOc2ccccc2)n[nH]1`, the activity change, negative = inhibition is -1.6% (inactive). Same read-out and setting: with `CCS(=O)(=O)n1nc(-c2ccc(OC)cc2)nc1SC` the figure was -4.54% (inactive); with `CCOc1ccc(/C=N/NC(=O)C(C)Sc2ccccn2)cc1OCC` (stereo not given), -18.1% (inactive); with `O=C(CNC(c1ccccc1)c1ccccc1)Nc1ccc(F)cc1`, -9.88% (inactive).

As for `NS(=O)(=O)c1ccc(CNC(=O)c2ccc(Cl)cc2[N+](=O)[O-])cc1`, the activity change, negative = inhibition was -16.4% (inactive). Still for that read-out and setting: with `CCc1c(C)nc(N2CCN(Cc3ccccc3)CC2)[nH]c1=O` the figure was -6.13% (inactive). Same read-out and setting: with `Cc1ccc(CCCOC(=O)C[N+]2(C)CCCC2)cc1` the figure was -8.3% (inactive). The same measure, in the same setting: with `CSCCC(NC(=O)COc1ccccc1)C(=O)Nc1ccc(C)cc1` (stereo not given) the figure was -0.719% (inactive). As to `O=C(/C=C/c1cccs1)NCc1cccnc1`, the activity change, negative = inhibition was -9.43% (inactive). As to `Cc1ccc(C(=O)N2CCCCCC2)cc1Br`, the Potency was 5.01 µM (active). Turning to `CCC(C)NC(=O)c1ccc(N2CCC3(CC2)OCCO3)c([N+](=O)[O-])c1` (stereo not given), the Potency is 39.8 µM (active). `CCC(C)NCCOCCOc1ccc(Br)cc1C` (stereo not given): the activity change, negative = inhibition is -6.54% (inactive).

Regarding `COc1cccc(/C=N/NC(=O)c2[nH]nc3c2CCc2ccccc2-3)c1O`, the Potency is 35.5 µM (active). Consider `Cc1cc(C)c(C#N)c(SCc2ccccc2C(=O)O)n1`, for which the activity change, negative = inhibition is -15% (inactive). In the case of `Cc1sc2ncnc(Sc3nc4ccccc4s3)c2c1C`, the activity change, negative = inhibition is -10.4% (inactive). As to `Cc1sc(NC(=O)C2C3CCC(O3)C2C(=O)O)c(C(=O)OC(C)C)c1-c1ccc(Cl)cc1` (stereo not given), the Potency was 35.5 µM (active).

Consider `COC(C(=O)NCc1ccccc1C)c1ccccc1` (stereo not given), for which the activity change, negative = inhibition is -8.94% (inactive). The same measure, in the same setting: with `COC(=O)Cc1ccc(NC(=S)NCc2ccc(Cl)cc2)cc1` the figure was -8.96% (inactive). Turning to `Cc1ccc(S(=O)(=O)N2CCOCC2)cc1C(=O)NC(=S)N(Cc1ccccc1)C(C)C`, the activity change, negative = inhibition was -17.6% (inactive). With `Brc1cccc(-c2nnc3n2CCC3)c1`, the activity change, negative = inhibition is -11.6% (inactive). The same measure, in the same setting: with `C=CCn1c(CC(=O)Nc2cccc(OC)c2)nnc1SCC(=O)NC1CCCCC1` the figure was -4.23% (inactive); with `Cc1cc(C)nc(SC2CCCCC2NS(=O)(=O)c2ccc(Cl)cc2)n1` (stereo not given), -1.86% (inactive). Take `O=C(CSc1nnc2ccccn12)c1ccccc1`: the activity change, negative = inhibition is 78.8% (inactive). Still for that read-out and setting: with `CC(C)(C)c1ccc(C(=O)NCCC(=O)NCc2ccco2)cc1` the figure was -15.3% (inactive); with `CCN1C(=O)N[C@@H](CCc2ccccc2)C(C(=O)OC)=C1C`, -3.92% (inactive).

`Cc1ccc2c(c1)N(C(=O)CCC(=O)N1CCc3ccccc3C1)CCO2`: the Potency was 14.1 µM (active). In the case of `Cn1ncc2c(Nc3cccc4ccccc34)ncnc21`, the activity change, negative = inhibition is -9.06% (inactive). Take `O=C(NC1CCCCC1)c1cc([N+](=O)[O-])ccc1N1CCOCC1`: the activity change, negative = inhibition was -0.536% (inactive).

On to `CCOC(=O)c1nnn(-c2nonc2OC)c1-c1ccccc1`, for which the Potency is 8.91 µM (active). With `CC(C)CNC(=O)CC(NCC(C)C)C(=O)O` (stereo not given), the activity change, negative = inhibition was -6.89% (inactive). Consider `COc1ccccc1-c1cc(C(=O)N2CCCCC2)no1`, for which the Potency is 3.55 µM (active). Regarding `CCOC(=O)c1sc(=S)n(-c2cccc(OC)c2)c1N`, the Potency was 28.2 µM (active). Turning to `COc1ccc(C(=O)O/N=C(\N)Cc2ccc(Cl)cc2Cl)cc1OC`, the activity change, negative = inhibition was -15.7% (inactive). The same measure, in the same setting: with `COc1ccc(Br)cc1CN(C)CC(=O)Nc1cc(Cl)cc(Cl)c1` the figure was -12.1% (inactive); with `O=C(CSc1nnc2scc(-c3ccc(F)cc3)n12)NCc1ccco1`, -3.23% (inactive). As for `CCOCC(=O)Nc1cc(OC)c(Cl)cc1OC`, the activity change, negative = inhibition is -3.42% (inactive). For `O=[N+]([O-])c1ccc(N2CCNCC2)cc1NCc1cccnc1`, the activity change, negative = inhibition was -18.8% (inactive).

Take `COc1ccc(CNC(=O)CCCn2nc(C)c([N+](=O)[O-])c2C)cc1`: the activity change, negative = inhibition is -13.5% (inactive). On the same count and under the same terms, with `COC(=O)c1onc(-c2c(OC)cc(OC)cc2OC)c1C(=O)OC` the figure was -3.93% (inactive); with `Cc1c(/C=N/N2C(=O)C3C4C=CC(C4)C3C2=O)c2ccccc2n1C` (stereo not given), -1.58% (inactive).

For `O=C(NNC(=S)NCc1ccccc1)c1ccc(OC(F)F)cc1`, the activity change, negative = inhibition was -6.63% (inactive). Turning to `Cc1ccc2sc(NNC(=O)c3ccc4c(c3)OCCO4)nc2c1C`, the Potency was 11.2 µM (active).

`Cc1cccn2c(=O)c(/C=C(\C#N)S(=O)(=O)c3ccc(Cl)cc3)c(N3CCC(C(N)=O)CC3)nc12`: the Potency was 15.8 µM (active).

Take `CCC(=O)/C=C1\Sc2ccccc2N1CC`: the activity change, negative = inhibition is -16.1% (inactive). The same measure, in the same setting: with `c1ccc2[nH]c(-c3nc4ccccc4[nH]3)nc2c1` the figure was -25.9% (inactive); with `CCOC(=O)CNC(=O)/C=C/c1c(Cl)cccc1Cl`, -4.86% (inactive); with `COc1ccccc1N1CCN(C(=O)c2ccc(S(=O)(=O)N3CCCCC3)cc2)CC1`, -4.4% (inactive). On the same count and under the same terms, with `C/C=C/c1ccc(OCCOc2ccc(C=O)cc2OC)c(OC)c1` the figure was -16.6% (inactive).

Consider `Oc1cc2c(cc1O)CN(C(=S)NCCc1ccc(Cl)cc1)CCC2`, for which the Potency is 14.1 µM (active).

For the compound `O=C(/C=C/c1ccccc1[N+](=O)[O-])NCC1CCCO1` (stereo not given), the Potency is 4.47 µM (active).

For the compound `O=C(Cn1nnc(-c2ccccc2)n1)NCc1ccc2c(c1)OCO2`, the activity change, negative = inhibition was -12.6% (inactive). Turning to `Cc1nn(Cc2ccccc2)c(C)c1C(=O)NCCN1C(=O)S/C(=C\c2ccc(F)cc2)C1=O`, the activity change, negative = inhibition was -19.6% (inactive). As for `COc1ccc(NC(=O)CSc2nc(NS(=O)(=O)c3ccc(C)cc3)cc(=O)[nH]2)cc1`, the activity change, negative = inhibition was -10.9% (inactive). Still for that read-out and setting: with `COc1cccc(/C=N/Nc2ncc(C(F)(F)F)cc2Cl)c1O` the figure was -13.5% (inactive). As for `O=C(CNS(=O)(=O)c1ccc(Br)s1)NCc1ccc2c(c1)OCO2`, the activity change, negative = inhibition is -7.58% (inactive). Still for that read-out and setting: with `Cc1cc(C(=O)Nc2c(C)n(C)n(-c3ccccc3)c2=O)cs1` the figure was -6.25% (inactive); with `COc1ccc(CCNC(=O)CSc2nnc(-c3cccc(F)c3)o2)cc1OC`, -14.4% (inactive). As to `O=C(O)c1cc(Cl)c(Cl)cc1C(=O)Nc1cccc2ncccc12`, the activity change, negative = inhibition is -16.7% (inactive). In the case of `COC(=O)c1ccc(COC(=O)c2c(C)nn(Cc3ccccc3Cl)c2Cl)o1`, the activity change, negative = inhibition is -23% (inactive). The same measure, in the same setting: with `Cc1nc2ccc(C(=O)N3CCN(c4ccccc4)CC3)cc2s1` the figure was -2.92% (inactive). Same read-out and setting: with `CCCc1cc(=O)[nH]c(SCC(=O)N2CCN(S(=O)(=O)c3ccc(C)cc3C)CC2)n1` the figure was -0.796% (inactive). For `COC(=O)Cc1ccc(NC(=S)NCc2ccccc2)cc1`, the Potency was 20 µM (active).

As to `S=c1[nH]nc(-c2cccnc2)n1/N=C/C(Cl)=C\c1ccccc1`, the Potency is 1.58 µM (active). With `N#CC1=C(SCc2ccc(C#N)cc2)N=C(N)C(c2nc(-c3ccccc3)cs2)C12CCCCC2` (stereo not given), the activity change, negative = inhibition is -15.3% (inactive). On to `COc1cc(NC(=O)c2cc([N+](=O)[O-])ccc2Br)ccc1NC(=O)c1ccco1`, for which the activity change, negative = inhibition is -20.2% (inactive).

As to `CCOC(=O)c1[nH]c2c(c1-c1ccccc1)C(=O)CC(c1ccc(Cl)cc1)C2` (stereo not given), the activity change, negative = inhibition is -2.93% (inactive). Same read-out and setting: with `Cc1cccc(NC(=O)CSc2nnc(NC(=O)CN3CCOCC3)s2)c1` the figure was -8.48% (inactive); with `COc1ccc(N2CCN(C(=O)CSc3ncnc4c3cnn4-c3ccc(OC)cc3)CC2)cc1`, -8.74% (inactive). For the compound `CCOc1cc(/C=N/O)ccc1OCc1ccccc1F`, the activity change, negative = inhibition is -1.63% (inactive).

As to `COc1cc(CCC(=O)OCC(=O)Nc2cccc(S(N)(=O)=O)c2)cc(OC)c1OC`, the activity change, negative = inhibition is -6.23% (inactive). For the compound `CCCCNC(=O)CSc1nnc(-c2ccco2)n1C`, the activity change, negative = inhibition was -11.5% (inactive).

In the case of `CCCCn1c(O)c(N=NC(=O)Cn2c(C(F)(F)F)nc3ccccc32)c2ccccc21`, the activity change, negative = inhibition was -5.51% (inactive). Take `COc1cccc(NC(=S)NC(=O)c2c(Cl)c(C)nn2C)c1`: the activity change, negative = inhibition is -18.7% (inactive).

For the compound `NS(=O)(=O)c1ccc(N=Cc2ccc(Br)s2)cc1`, the activity change, negative = inhibition was -0.454% (inactive).

Regarding `COc1ccc(/C=C(/NC(=O)c2ccc(C)cc2)c2nc3ccccc3[nH]2)cc1OC`, the activity change, negative = inhibition was -24.1% (inactive).

On to `CCc1ccc(NC(=O)c2ccc(Cn3cc([N+](=O)[O-])cn3)cc2)cc1`, for which the activity change, negative = inhibition is -0.318% (inactive).

As for `Clc1ccccc1-c1cc(COc2ccc3ccccc3c2)no1`, the activity change, negative = inhibition is -25.6% (inactive).

(Values after PubChem BioAssay AID894 (National Center for Advancing Translational Sciences (NCATS), 2007).)
